Source: PubChem (National Center for Advancing Translational Sciences (NCATS))
An excerpt weighted towards active compounds, which were near 21% of everything screened.
FBPA Giardia inh – blocks Giardia fructose-bisphosphate aldolase activity; A8B2U2; purified Giardia FBPA; Potency, µM (highest dose often 59.6 µM), inactives show at the highest dose activity, negative = inhibition, actives largely listed as inhibitors; 0.71% of 290,000 active; note: potency is the fitted concentration of half-maximal effect; % is set by controls: 0 for no effect and ±100 for the full control effect; nearly all actives have a fitted effect of over 55% in size
Target sequence (A8B2U2 whole entry, looked up): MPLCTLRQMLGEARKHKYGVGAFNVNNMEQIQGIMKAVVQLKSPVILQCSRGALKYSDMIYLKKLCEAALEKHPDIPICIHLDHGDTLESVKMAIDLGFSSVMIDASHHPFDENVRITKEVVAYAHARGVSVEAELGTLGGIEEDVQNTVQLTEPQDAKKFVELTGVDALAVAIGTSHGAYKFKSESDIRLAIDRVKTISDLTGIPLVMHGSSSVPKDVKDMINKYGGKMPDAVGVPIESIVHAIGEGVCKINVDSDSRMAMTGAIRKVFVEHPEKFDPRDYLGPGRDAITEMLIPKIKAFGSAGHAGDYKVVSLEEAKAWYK
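40 nM FBPA preincubated 10 min at RT with compound (up to 57.5 uM final), then substrate plus GAPDH/TPI/NAD/arsenate coupling and diaphorase/resazurin added. Fluorescence read after 20 min at RT, 525/598 nm.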
Pf growth 96h – inhibits malaria parasite growth, 96 h; P. falciparum luciferase reporter growth, 96 h; Potency, µM (highest dose often 28.7 µM), without a hit: at the highest dose activity change, negative = inhibition, hits mostly inhibitors; 6.9% of 320,000 active; AID 504834; note: potency is the fitted concentration of half-maximal effect; % is set by controls: 0 for no effect and ±100 for the full control effect
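Two-generation exposure (96 h) targets delayed-death phenotype. Reporter parasites carrying integrated firefly luciferase, in red cells at 2% hematocrit and 0.05% parasitemia final, kept at 37 C, 5% CO2; luminescence loss indicates inhibition.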
CHX counter – counter-screen for Shiga toxin inhibitors: cycloheximide protein synthesis inhibition; max response, %; cell reporter, cycloheximide protein synthesis inhibition counterscreen; 12% of 300,000 active; in the data active = max response mostly above about 13%, no sharp cut-off; inactive = mostly below about 14%; note: read at 38.3 µM for the half of the compounds with a filed dose; 0% is about no effect
Shiga toxin inh – blocks Shiga toxin action in Vero cells; inhibition, % at 38.7 µM; AID 2315; 9.2% of 290,000 active; Vero cells, Shiga toxin protein synthesis inhibition reporter; in the data active = inhibition mostly above about 28%, no sharp cut-off; inactive = mostly below about 43%; note: 0% is about no effect
NS1 function inh – blocks influenza NS1 protein function. Potency, µM (top dose mostly 46.1 µM), without a hit: at the highest dose activity, positive = more growth. 0.4% of 270,000 active; calls by dose curve; note: potency is the fitted concentration of half-maximal effect; actives are rising curves; nearly all actives have a fitted effect of over 50% in size
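A cell-based growth assay was used: compounds that relieve NS1-induced slow growth of budding yeast raise OD600. Assay medium was yeast nitrogen base with ammonium sulphate and -URA supplement, pH 6.0, with 2% galactose.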
Pf growth 48h – inhibits P. falciparum growth in the first generation, 48 h. P. falciparum luciferase growth in erythrocytes, 48 h. Potency, µM (titrated, usually from 28.7 µM), for inactives: at the highest dose activity change, negative = inhibition, actives largely listed as inhibitors. 5.9% of 310,000 active. AID 504832; note: potency is the fitted concentration of half-maximal effect; % is set by controls: 0 for no effect and ±100 for the full control effect
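Compounds are pin-transferred into medium, infected erythrocytes (2% hematocrit, 0.1% parasitemia final) are added, and plates sit one parasite generation at 37 C in 5% CO2. Detection reagent is then added and luminescence measured.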
Active calls of the source: *; ? = inconclusive; nt = not tested or not shown; [ ] = another dose, or the depositor's remark. Unless noted, calls come from the whole dose curve; as a rule, active = well fitted curve in the direction sought with a large enough effect; inconclusive = small, poorly fitted or top-dose-only effect, or another doubt; inactive = no such curve, though single readings can be large; an effect the other way counts as inactive or inconclusive.

SMILES	FBPA Giardia inh	Pf growth 96h	CHX counter	Shiga toxin inh	NS1 function inh	Pf growth 48h
N#CC1(c2ccc(NC(=O)c3ccccc3F)cc2)CCCC1	-15.4%	?	44.8*	62.3*	-12.7%	191.0%
CCc1ccc(C2=NNC(=Nc3cccc(S(=O)(=O)N(C)C)c3)SC2)cc1	-2.3%	?	7.3	-14.8	20.3%	?
COC(=O)c1ccccc1NC(=S)NC(=O)c1ccc2c(c1)OCO2	nt	?	10.5	2.9	-16.6%	21.4%
CC(C)CC1c2[nH]c3ccccc3c2CCN1CCCn1cccn1 (configuration not stated)	2.8%	13.1µM*	-2.3	-6.9	-9.3%	?
O=C(NCCc1c[nH]c2ccccc12)Nc1ccccc1	-1.6%	54.2%	24.0*	14.5	-1.2%	3.5%
COc1cccc(Oc2ccc(N/C=C/C(=O)C(C)(C)C)cc2)c1	-7.9%	-23.9%	45.3*	28.1*	?	-8.5%
CCOc1ccc(N2C(=O)CSC2=S)cc1	-3.4%	13.1µM*	-1.8	-0.9	-147.1%	-1.7%
CCCCCCCCCC(=O)O[C@H](CC(=O)O)C[N+](C)(C)C	1.7%	nt	nt	nt	nt	nt
CCOc1cc(/C=C2\CN(CC)C/C(=C\c3ccc(O)c(OCC)c3)C2=O)ccc1O	-19.7%	2.08µM*	23.5*	2.9	-1.1%	2.08µM*
Cc1ccc(Cl)cc1-c1ccc(C=Nc2ccc(N3CCOCC3)cc2)o1	-29.7%	28.8%	2.4	-3.4	7.2%	-1.5%
Clc1nc2c(-c3ccccc3)nnn2c2ccccc12	-4.2%	-22.8%	23.8*	25.0	-30.6%	-2.3%
CC(=O)c1ccc([N+](=O)[O-])c(CS(=O)(=O)c2ccc(Cl)cc2)c1	4.9%	53.3%	1.4	-5.5	0.0%	32.2%
NCCc1cc(O)c(O)cc1O	5.61µM*	?	-1.6	2.0	nt	-10.9%
CC(C)(C)c1cc(CCC(=O)NCc2ccncc2)cc(C(C)(C)C)c1O	nt	?	19.5*	24.4	16.2%	?
OCCN1CCN(c2nc(-c3ccccc3)c3cc(Cl)ccc3n2)CC1	2.4%	?	-5.6	-23.8	-39.3%	?
CCOC(=O)C1CCCN(c2ncnc3c2cnn3-c2ccc(OC)cc2)C1 (configuration not stated)	-2.6%	?	34.6*	70.1*	-56.4%	101.5%
OC(C#CCN1CCCC1)(c1ccccc1)c1cccnc1 (configuration not stated)	?	?	-3.9	27.7	7.3%	?
Cc1cc(C(=O)N/N=C/c2sccc2C)no1	-3.2%	42.9%	26.5*	42.6*	0.6%	61.3%
O=C(COc1ccc2ccccc2c1Br)NC(=S)Nc1cccc(CO)c1	-0.3%	6.9%	50.7*	22.1*	-4.7%	38.9%
COc1ccc(-c2nc(CS(=O)CC(=O)NCCC3=CCCCC3)c(C)o2)cc1 (configuration not stated)	-2.3%	?	30.6*	81.5	-42.0%	nt
OCCCCCN=c1cc(-c2ccccc2)oc2ccc(Cl)cc12	3.6%	13.1µM*	45.0*	84.7*	-12.3%	?
O=C(OCn1ncc(Br)c(Br)c1=O)c1c(F)cccc1F	-3.3%	nt	17.1*	3.3	-135.2%	?
COc1ccc(C(=O)Nn2cnnc2)c(OC)c1	2.1%	-12.0%	-2.1	-8.9	2.6%	nt
CC(Cc1ccccc1)C(=O)NCCc1c[nH]c2ccccc12 (configuration not stated)	-11.7%	nt	nt	nt	nt	nt
CCCCN(C(=O)CSc1nnc(Nc2ccccc2)s1)c1c(N)n(CCC)c(=O)[nH]c1=O	4.1%	-24.6%	-6.5	15.6	-7.7%	8.9%
SMILES	FBPA Giardia inh	Pf growth 96h	CHX counter	Shiga toxin inh	NS1 function inh	Pf growth 48h
CC(C)Sc1cc(N2CCCC2)nc(-c2ccc(F)cc2)n1	0.1%	?	7.2	-5.8	0.5%	13.1µM*
O=C(CN1CCC(C(=O)c2ccc3c(c2)OCCO3)CC1)Nc1ccccc1C(F)(F)F	-4.0%	157.1%	-3.9	-3.9	-20.3%	-7.5%
CCCCC/C=C\C/C=C\C/C=C\C/C=C\CCCC(=O)NCCCl	9.9%	nt	-10.6	-3.9	nt	nt
CCN(CC(=O)Nc1c(F)cccc1F)C(=O)CCc1nc2cc(S(=O)(=O)N3CCOCC3)ccc2n1C	nt	?	nt	nt	nt	-12.1%
O=C(COC(=O)c1n[nH]c2ccccc12)Nc1ccc([N+](=O)[O-])cc1	-4.9%	14.2%	10.5	22.7*	?	0.0%
COc1cc(/C=C2\SC(N)=NC2=O)cc(Cl)c1O	3.6%	?	-1.3	nt	0.2%	56.2%
COc1cccc(NC(=O)c2ccc[n+](C)c2)c1	0.0%	6.0%	-2.3	1.8	4.9%	nt
COc1ccc(C(=O)C2CCCN(C(=O)c3n[nH]c4c3CCCC4)C2)cc1OC (configuration not stated)	2.3%	-1.5%	16.1*	29.9	0.4%	12.0%
COc1ccc(C(=O)Nc2ccccc2C(=O)Nc2ccccc2C(=O)O)cc1	2.4%	-69.5%	28.7*	nt	-70.2%	-2.0%
Cc1ccc(N2C(SCC(=O)O)=NC(=Nc3cccc(C)c3)C23CCCC3)cc1	?	-7.5%	3.8	-4.5	nt	30.9%
CN(CC(=O)Nc1ccc(S(=O)(=O)N2CCCC2)cc1)Cc1c(F)cccc1Cl	-1.2%	13.1µM*	11.2	4.9	nt	-21.4%
CC1C/C(=N\NC(N)=S)c2cc(Cl)ccc2S1 (configuration not stated)	-22.0%	1.85µM*	-2.2	-12.0	5.1%	?
COc1cc(/C=C2/CCCC(C(=O)C(F)(F)F)=C2O)ccc1O	-2.2%	32.0%	1.4	16.6	8.4%	11.6%
COC(=O)C1CCN(C(=O)Cc2ccc(OC)c(OC)c2)CC1	0.5%	12.5%	5.6	-2.2	-3.8%	4.6%
O=[N+]([O-])c1cc(-c2ncccn2)c([N+](=O)[O-])s1	15.8µM*	0.1%	-5.0	-13.2	-46.2%	6.3%
CCOc1ccc(NC(=O)Cn2cc(C(=O)C3CC3)c3ccccc32)cc1	3.1%	5.86µM*	-4.2	21.2	-8.5%	18.6%
COc1cc(Br)c(-c2sc(Nc3ccccc3)n[n+]2-c2ccc(F)cc2)cc1OC	-21.9%	3.7µM*	-2.3	-2.9	-14.5%	1.85µM*
CC(C)C(CO)N1CCN(Cc2ccccc2)CCC1=O (configuration not stated)	-12.7%	?	-5.2	-3.1	3.3%	2.4%
CSCCC(NC(=O)c1ccc(Cl)cc1)C(=O)OCC(=O)Nc1cc(Cl)ccc1C#N (configuration not stated)	2.9%	-1.1%	-3.4	9.9	20.0%	-18.6%
Cc1cc(NC(=O)CSc2ccc3nnc(-c4ccccn4)n3n2)no1	-12.4%	11.7µM*	-1.2	-3.2	-5.3%	?
O=C1CCCC(C(C(=O)OCc2ccccc2)C(=O)OCc2ccccc2)C1 (configuration not stated)	0.3%	nt	nt	nt	nt	nt
